# Screening results from PubChem BioAssay.
# Sampled rows, rich in hits. Any-hit rate of the full collection: about 8.7%.
# VACV mCherry inh: qHTS for Stage-Specific Inhibitors of Vaccinia Orthopoxvirus: mCherry Reporter Primary qHTS; hit rate 0.63% among 310,000; Vaccinia virus mCherry reporter infection, fluorescence; Potency, µM (highest dose often 36.5 µM), inactives show top-dose activity change, negative = inhibition, hits mostly inhibitors; AID 720579, 2013; calls by dose curve; tested in A549 cells; further: nearly all actives have a fitted effect of over 35% in size
# AMA1-RON2 inh: qHTS for Inhibitors of AMA1-RON; Towards Development of Antimalarial Drug Lead: Primary Screen; Plasmodium falciparum AMA1 (3D7) - RON2 peptide interaction; AlphaScreen AMA1-biotinylated RON2 peptide binding; Potency, µM (series often up to 58.2 µM), without a hit: top-dose activity change, negative = inhibition, hits mostly inhibitors; hit rate 0.2% among 360,000; AID 720542, 2013;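 further: 0% = vehicle wells and -100% = peptide control; nearly all actives have a fitted effect of over 45% in size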
#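 AMA1 (3D7) with his tag at 25 nM final met compounds first, then biotinylated RON2 peptide at 25 nM; detection used donor plus acceptor beads, 10 µg/mL apiece, read by AlphaScreen after 30 min at room temperature.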
# Pf growth 48h: Primary qHTS for delayed death inhibitors of the malarial parasite plastid, 48 hour incubation; P. falciparum luciferase growth in erythrocytes, 48 h; Potency, µM (top dose mostly 28.7 µM), inactives show top-dose activity change, negative = inhibition, hits mostly inhibitors; hit rate 5.9% among 310,000; AID 504832, 2011
#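 Firefly luciferase activity from engineered P. falciparum reports growth; inhibitors lower the luminescent signal. Cultures contained 2% hematocrit erythrocytes at 0.1% final parasitemia.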
# Vaccinia Venus: qHTS for Stage-Specific Inhibitors of Vaccinia Orthopoxvirus: Venus Reporter Primary qHTS; Vaccinia virus Venus reporter expression, fluorescence; Potency, µM (doses to about 36.5 µM), for the others: top-dose activity change, negative = inhibition, hits mostly inhibitors; hit rate 0.46% among 330,000; calls by dose curve; tested in A549 cells; further: nearly all actives have a fitted effect of over 30% in size
# Pf growth 96h: Primary qHTS for delayed death inhibitors of the malarial parasite plastid, 96 hour incubation; P. falciparum luciferase reporter growth, 96 h; Potency, µM (series often up to 28.7 µM), without a hit: at the highest dose activity change, negative = inhibition, hits mostly inhibitors; hit rate 6.9% among 320,000
#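 Erythrocytes infected with luciferase-expressing P. falciparum were dispensed at 2% hematocrit and 0.05% parasitemia (final), then incubated with compounds 96 hours at 37 C in 5% CO2. Luminescence after detection reagent addition reported growth.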
# * = called active by the depositor; i = inactive; ? = inconclusive; / = no result given; [ ] = another dose, or the depositor's remark. Unless noted, the call rests on the fitted dose curve; in most records, active means well fitted curve in the direction sought with a large enough effect; inconclusive means small, poorly fitted or top-dose-only effect, or another doubt; inactive means no such curve, though single readings can be large; an effect the other way counts as inactive or inconclusive. Unless noted, on the % scale 0 is the no-effect control and ±100 the full control effect; potency means the concentration at half of the fitted maximal effect.
SMILES,VACV mCherry inh,AMA1-RON2 inh,Pf growth 48h,Vaccinia Venus,Pf growth 96h
Cc1cccc(N2CCN(C(c3ccccc3)c3nnc(-c4ccccc4Cl)o3)CC2)c1C (stereo not given),-6.2%,/,/,-7.8%,/
OCCNc1nc(N2CCCCC2)nc2ccccc12,i,9.3%,?,-5.8%,-2.4%
CC(=O)c1ccc(Nc2c3c(c(C#N)c4nc5ccccc5n24)CCC3)cc1,/,/,3.29µM*,/,216.1%
CC(=O)c1ccc(N2CCN(C(=O)CCCCn3c(=O)[nH]c4ccccc4c3=O)CC2)cc1,-17.0%,/,/,-14.6%,/
c1ccc(-c2cn(-c3ccccc3)c3ncnc(N4CCN(c5ccccc5)CC4)c23)cc1,-18.3%,/,/,-10.0%,/
Cc1ccc(N2CC(NC(=O)C3CCCC3)CC2=O)cc1C (stereo not given),0.8%[7.34 µM],/,/,-10.4%[7.34 µM],/
CNC(=S)N/N=C/c1cc(Br)c(OCc2ccncc2)c(OC)c1,/,73.2%,?,/,?
Oc1cccc2ccc(Nc3ccccn3)nc12,/,-88.6%,0.37µM*,/,/
Cc1cc(NC(=O)Cn2nnc3sc4c(c3c2=O)CCC(C(C)(C)C)C4)no1 (stereo not given),/,-2.1%,10.4µM*,/,4.0%
O=C(NCc1ccc2c(c1)CCN2C(=O)c1ccc(F)cc1)c1cc2ccccc2[nH]1,-19.2%,/,/,-4.3%,/
CC(=O)N(C)C1=C(N2CCOCC2)C(=O)c2ccccc2C1=O,/,17.3%,2.08µM*,/,0.294µM*
CSc1ccc(CN2CCCC(N3CCN(c4ccccc4)CC3)C2)cc1 (stereo not given),/,9.2%,?,/,9.28µM*
C[C@H](NC(=O)OC(C)(C)C)C(=O)c1ccco1,i,/,/,-18.5%,/
CCCc1cc(C(=O)NC2CCCN(Cc3ccccc3F)C2)no1 (stereo not given),-9.2%,-8.1%,-14.8%,-16.4%,10.4µM*
O=C(CC12CC3CC(CC(C3)C1)C2)N1CCN(S(=O)(=O)c2cccs2)CC1,-18.1%,-13.9%,?,-10.5%,13.1µM*
CCCCCCCOC1(c2ccccc2)OC(=O)c2ccccc21 (stereo not given),/,41.5%,?,/,6.57µM*
CCCS(=O)(=O)N1CCC(C(=O)N2CCCC2)CC1,-5.3%,-0.2%,12.3%,-13.8%,11.7µM*
COc1ccccc1CNC(=O)c1ccc(CNc2c(N3CCCC3)c(=O)c2=O)cc1,-7.4%,8.6%,?,-12.5%,4.65µM*
Cc1ccc(C)c(Cn2c(=O)n(-c3ccc(F)cc3)c(=O)c3sc4ccccc4c32)c1,-7.4%,/,/,-6.5%,/
Cc1cc2oc(C(=O)Nc3sc4c(c3C(=O)NCc3ccccc3)CCCC4)cc(=O)c2cc1C,-1.8%,/,/,-12.5%,/
COC(=O)c1cccc(Nc2c(-c3ccc(SC)cc3)nc3nc[nH]n23)c1,-5.9%,/,/,0.2%,/
CCc1ccccc1NC(=O)CN1C(=O)c2cccnc2Oc2ccc(Cl)cc21,-3.5%,/,/,-12.0%,/
COc1ccccc1NS(=O)(=O)c1cccc(C(=O)N2CCN(C/C=C/c3ccccc3)CC2)c1,-14.2%,13.5%,5.86µM*,-24.2%,8.28µM*
O=[N+]([O-])c1ccc(Sc2ccccc2)nc1,-11.9%,-24.6%,-1.2%,-9.6%,-110.3%
CC(=O)c1ccc(NC(=O)C2CCN(c3nnc(C)c4c(C)n(-c5ccccc5)nc34)CC2)cc1,-24.5%,/,/,?,/
SMILES,VACV mCherry inh,AMA1-RON2 inh,Pf growth 48h,Vaccinia Venus,Pf growth 96h
COc1ccc(NC(=O)CN(C)C(=O)/C=C/c2cn(-c3ccccc3)nc2-c2ccc(F)cc2)cc1,?,-16.9%,?,?,?
Cc1ccc(C)c(NC(=O)COc2cccc3c2CCN(Cc2ccccc2C)C3=O)c1,-16.5%,-2.1%[11.6 µM],?,-12.8%,10.4µM*
COc1ccc(-c2cc(C(F)(F)F)nc(SCC(=O)NC(C)c3ccccc3)n2)cc1 (stereo not given),-8.4%,/,/,-1.9%,/
Cc1ccc(/C=[N+](\[O-])c2ccc(N(C)C)cc2)c2nsnc12,1.4%,25.1µM*,-108.5%,11.5%,131.7%
N=c1c2c(n(Cc3ccccc3)c3c1CCC3)CCC2,/,3.6%,0.415µM*,?,0.131µM*
COc1cccc(C(=O)NCC2Cc3c(F)ccc(-c4ncccn4)c3O2)c1OC (stereo not given),-9.1%,/,/,?,/
COCCNc1nc2nonc2nc1N1CCC(N(C)C)C1 (stereo not given),/,3.8%,-17.5%,/,6.57µM*
N=c1c2c(n(Cc3ccc(Cl)cc3)c3c1CCC3)CCC2,-24.6%,-6.1%,0.208µM*,?,25.1%
COc1cc(C(=O)N(Cc2cccnc2)c2nc3cc(C)c(C)cc3s2)cc(OC)c1OC,?,/,/,-26.7%[7.34 µM],/
CCn1ccc(C(=O)Nc2sc3c(c2C(=O)OC)CCC3)n1,/,72.3%,?,/,11.7µM*
C=CCOc1ccc(CC2C(=O)N(C)C(=O)N(C)C2=O)cc1,-12.8%,10.3%,3.7µM*,2.4%,0.5%
CC(Oc1ccc(Br)cc1)C(=O)Nc1nc(-c2ccccn2)cs1 (stereo not given),12.6µM*,28.8%,7.38µM*,?,3.7µM*
CN1CCN(c2c(F)cc3c(=O)c(C(=O)O)cn4c3c2SCC4)CC1,/,11.6%,?,-22.6%,5.22µM*
N#Cc1ccc(C23CC4CC(CC(C4)C2)C3)[nH]c1=O,-13.6%,?,?,-11.7%,3.7µM*
